Out of some 48,000 compounds screened, about 160 (0.33%) were called active. Many of the other results were omitted from the sample, so actives are more common in it than they were. A number with no mark means an inactive call.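 How the source made its calls: active means survival measured by cellular ATP above 50% at 15 µg/ml in the first screen; inactive means the rest.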
Assay: protection against thapsigargin ER stress killing – CSM14.1 cells, ATP luminescence, primary screen (AID 1010);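 further: cell death triggered by about 15 µM thapsigargin; ATP read 24 h after thapsigargin was added; plate controls were thapsigargin with DMSO for no effect and DMSO without thapsigargin for full effect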
Settings: CSM14.1 thapsigargin ER stress survival, stronger effect = higher value, screened at 15 µg/mL (by protocol)

SMILES	relative survival (cellular ATP)
COC(=O)C1=CNC=C(C(=O)OC)C1c1cc(C)ccc1C	10%
Cc1ccc(C(=O)Nc2ccc(NC(=O)c3ccccc3)cc2)cc1S(=O)(=O)N1CCOCC1	5%
Cc1ccc(Cl)cc1NC1=CC(=O)CC(C)(C)C1	10.7%
CC(=O)Nc1ccc(C(=O)N2CCN(c3ccccc3)CC2)cc1	-6.3%
COc1cc(/C=C2/NC(=S)NC2=O)ccc1OCc1ccccc1Cl	1.9%
COc1cc(C2Nc3ccc(C(=O)c4ccccc4)cc3NC3=C2C(=O)CCC3)cc(OC)c1OC (configuration not stated)	-2.2%
CCOc1cc(C=O)cc(I)c1OC(C)C	0.3%
NS(=O)(=O)c1cccc(C(=O)Nc2ccc([N+](=O)[O-])cc2)c1	4.7%
COc1ccc(C2CC(=O)C3=C(C2)Nc2ccccc2NC3c2ccc(SC)cc2)cc1 (configuration not stated)	7.4%
CCOc1cccc(-c2cc(C(=O)N3CCCCCC3)c3ccccc3n2)c1	3.9%
CC(C)(C)CC(C)(C)NC(=O)CSc1nc2ccccc2[nH]1	12.7%
CCCCCCCCC(=O)N/N=C/c1ccsc1C	2.5%
COc1ccccc1-n1cnc2cc(NC(=O)c3ccccc3)ccc21	97.4% (active)
CCN(C(=O)c1sc(NC(=O)c2ccc(Cl)cc2)c(C#N)c1C)C1CCCCC1	2.3%
CCOCCOC(=O)c1ccc(NC(=O)c2ccccc2C)cc1	7.2%
C/C(=N\NC(=O)c1cccc([N+](=O)[O-])c1)c1cccnc1	2.9%
NC(=O)c1c(NC(=O)c2ccccc2F)sc2c1CCCCCC2	57.3% (active)
COc1ccccc1/C=C1/SC(=S)N(CCC(=O)N2c3ccccc3Sc3ccc(Cl)cc32)C1=O	10%
C=CCOc1cccc(/C=N/NS(=O)(=O)c2ccc(Cl)cc2)c1	3.1%
CC(=O)Oc1ccc2occ(C(=O)c3ccc(C)cc3)c2c1	-6.1%
O=C(COc1ccccc1)Nc1cccc(NC(=O)c2ccco2)c1	9%
O=C1NC(=S)S/C1=C\c1ccccc1OS(=O)(=O)c1ccc([N+](=O)[O-])cc1	3.7%
N#Cc1ccc(/C=N/Nc2nc(-c3ccccc3)cs2)cc1	5.1%

SMILES	relative survival (cellular ATP)
COC(=O)C(C)NC(=O)CCC1CCCCC1 (configuration not stated)	4.2%
CCOc1c(Br)cc(/C=C2/C(=O)NN(c3ccccc3)C2=O)cc1OC	5%
CC(NC(=O)C(F)(Cl)C(F)(F)F)c1ccccc1 (configuration not stated)	-2.2%
COCCCN1C(=O)c2cccc3cccc(c23)C1=O	0.8%
CCOC(=O)C1=NN(C(=O)c2ccc(Cl)cc2)C(O)(C(C)(C)C)C1 (configuration not stated)	11.8%
Cc1ccc(-c2[nH]ncc2/C=N/NC(=O)c2ccc(Br)cc2)cc1	3.5%
O=C(CCCN1C(=O)c2cccc3cccc(c23)C1=O)N1CCN(Cc2ccc3c(c2)OCO3)CC1	77.5% (active)
O=C(Nc1ccc(Br)cn1)c1cc2n(n1)C(C(F)(F)F)CC(c1cccs1)N2 (configuration not stated)	-3.5%
CC1(C)CC(=O)C2=C(C1)Nc1ccccc1N(C(=O)Cc1ccccc1)C2c1cccc(F)c1 (configuration not stated)	0.5%
O=C(NCCC1=CCCCC1)c1cc(Cl)ccc1[N+](=O)[O-]	5.6%
Cc1cc(=O)oc2cc(OCC(=O)OCc3ccccc3)ccc12	1.2%
O=C(/C=C/c1ccccc1Cl)c1ccc(NC(=O)c2cccs2)cc1	1.3%
COc1ccc(NC(=O)c2cccc(F)c2)cc1OC	24.8%
CCOc1cc(OCC)cc(C(=O)Nc2cc3nn(-c4ccc(OC)cc4)nc3cc2C)c1	4.3%
CC(=O)c1ccc(NC(=S)NC(NC(=O)N(C)C)C(Cl)(Cl)Cl)cc1 (configuration not stated)	-1.5%
Cc1nnc(N2C(=O)c3ccc(-c4nc5ccccc5c(=O)o4)cc3C2=O)s1	5.9%
CC(=O)Nc1ccccc1NC(=O)COc1ccc(C)cc1C	6.5%
CCOc1ccc(-n2c(O)c(C=C3C=CC=N3)c(=O)[nH]c2=O)cc1	2.3%
O=C(NCc1ccncc1)c1cccc([N+](=O)[O-])c1	2.2%
COc1cc(C2NC(=S)NC(C)=C2C(=O)Nc2ccccc2)ccc1O (configuration not stated)	3.8%
Cc1c(C#N)c2nc3ccccc3n2c(=O)/c1=C\c1c(O)n(-c2ccc(Br)cc2)[nH]c1=O	-1.2%
CC1=C(C#N)c2nc(N)c(C#N)c(C)c2/C1=C/c1ccc(-c2cccc(Cl)c2Cl)o1	-6.8%
COc1cc(NC(=O)COc2ccc(Br)cc2C(C)(C)C)c(OC)cc1Cl	11.7%

SMILES	relative survival (cellular ATP)
CCSc1nnc2c(n1)OC(c1ccc(-c3ccc(Cl)cc3)o1)Nc1ccccc1-2 (configuration not stated)	4.5%
O=C1OC(c2ccc(NC(=O)C(F)(F)F)cc2)(c2ccc(NC(=O)C(F)(F)F)cc2)c2ccccc21	6.6%
CN(C)CCOC(=O)CCN1C(=O)/C(=C/c2ccc(Cl)cc2Cl)SC1=S	-20.4%
COC(=O)C1=C(C)NC2=C(C(=O)CC(c3ccccc3)C2)C1c1cccc(I)c1 (configuration not stated)	22.6%
Cc1c(OCC(=O)N(C)C)ccc2c3c(c(=O)oc12)CCCC3	4.4%
COc1ccccc1CC(=O)Nc1ccc(F)cc1F	6.1%
O=C(Nc1nc(-c2ccc3ccccc3c2)cs1)c1ccc(Cl)cc1[N+](=O)[O-]	2%
O=C1CCCC2=C1C(c1ccc(Cl)cc1)Nc1ccc(C(=O)c3ccccc3)cc1N2 (configuration not stated)	72.5% (active)
CC(=O)Nc1ccc(NC(=O)c2ccccc2-c2ccccc2C(=O)O)cc1	7.5%
CCOC(=O)C(=Cc1ccc(-c2cccc(Cl)c2Cl)o1)C(=O)OCC	5.9%
CC(N=Cc1ccccc1O)C12CC3CC(CC(O)(C3)C1)C2 (configuration not stated)	-0.1%
COc1cc(OC)cc(C(=O)Nc2ccc3nn(-c4ccc(F)cc4)nc3c2)c1	4%
O=C(NC(NC(=S)N1CCOCC1)C(Cl)(Cl)Cl)c1cccc([N+](=O)[O-])c1 (configuration not stated)	0.9%
CCOc1ccc(/C=N/N2CCN(c3ccccc3OC)CC2)cc1OC	5.2%
COc1cc(OC)cc(C(=O)N/N=C(\C)CC(=O)Nc2ccccc2-c2ccccc2)c1	66% (active)
O=C1S/C(=C/c2ccccc2F)C(=O)N1CNc1ccccc1Br	2.5%
O=C(Nc1cccc(F)c1)c1sc2ccccc2c1Cl	1.2%
O=C(CCc1ccccc1)Nc1ccccc1-c1ccccc1	2.5%
O=C(c1ccc(C#CC2(O)CCCCC2)cc1)N1CCN(c2ccccc2Cl)CC1	94.4% (active)
COc1ccc2ccccc2c1-c1cc(C(=O)NN)[nH]n1	-1%
COc1ccc(C2CC(=O)C3=C(C2)Nc2ccccc2NC3c2cc3c(cc2[N+](=O)[O-])OCO3)cc1 (configuration not stated)	-4.3%
COc1cc(OC)cc(C(=O)Nc2cccc(S(N)(=O)=O)c2)c1	-2.7%
COC(=O)C1=C(C)N=c2s/c(=C\c3ccc(N(C)C)cc3)c(=O)n2C1c1ccccc1Cl (configuration not stated)	0.6%

SMILES	relative survival (cellular ATP)
O=C1C=CC(=O)N1Nc1c(Cl)cc(Cl)cc1Cl	-7.8%
O=C1S/C(=C/c2ccc(-c3ccc(Cl)cc3Cl)o2)C(=O)N1c1ccccc1	7%
COCCCNC(=O)c1ccccc1C	0.6%
COc1cccc(OCCOc2ccc(/C=C3/SC(=S)NC3=O)cc2OC)c1	10.2%
COc1cccc(/C=N/NC(=O)c2cc(-c3ccc4ccccc4c3)n[nH]2)c1	5.9%
CC1=C(C(=O)Nc2ccccc2)C(c2ccco2)N2C(=O)CSC2=N1 (configuration not stated)	2.3%
CCCCS(=O)(=O)CC(O)COc1ccccc1 (configuration not stated)	10.3%
CCOc1ccc(N2C(=O)CC(NCc3cccnc3)C2=O)cc1 (configuration not stated)	5.5%
CCO/N=C1/CC(c2ccccc2)Cc2onc(C)c21 (configuration not stated)	13.2%
NC1=NC(=O)/C(=C/c2ccc(OCc3cccc4ccccc34)cc2)S1	2.9%
CCCCOC(=O)C1=C(C)NC2=C(C(=O)CC(c3ccccc3)C2)C1c1ccc(O)c([N+](=O)[O-])c1 (configuration not stated)	3.8%
COc1cc2ccccc2cc1C(=O)Nc1ccccc1C	-5.9%
COc1ccc(C2CC(c3cccs3)=NN2c2ccc(F)cc2)cc1OC (configuration not stated)	3.6%
O=S(=O)(O)c1cc(-n2nc3ccc4c(S(=O)(=O)O)cccc4c3n2)ccc1/C=C/c1ccccc1	6.1%
NC(=O)C1(N2CCCCC2)CCN(C(=S)Nc2ccc(Cl)cc2)CC1	-1.2%
COc1ccc(N2C(=O)/C(=C/c3cc(C)n(-c4ccc([N+](=O)[O-])cc4)c3C)C(=O)NC2=S)cc1	-5.8%
O=C(Nc1ccc(Cc2ccncc2)cc1)C(c1ccccc1)c1ccccc1	43.5%
O=C(N/C(=C/c1ccc(-c2cccc(C(F)(F)F)c2)o1)C(=O)N1CCOCC1)c1ccc(Cl)cc1	1%
CC(=O)c1c(-c2ccccc2)c2cc(C)ccc2[nH]c1=O	-1.1%
COc1ccc(C2CC(C(F)(F)F)n3nc(C(=O)NCCc4ccccc4)c(Cl)c3N2)cc1OC (configuration not stated)	2.7%
O=c1[nH]c(=O)n(-c2ccc(Cl)cc2)c(O)c1/C=C1/C=CC=N1	64.8% (active)
O=[N+]([O-])c1ccc(C2Nc3ccc(Br)cc3C3C=CCC32)cc1 (configuration not stated)	6.4%
COc1cccc(C(=O)Nc2ccccc2C(F)(F)F)c1	5.4%

— PubChem BioAssay AID1010 (Sanford-Burnham Center for Chemical Genomics, 2008)
